Assay outcomes deposited in PubChem by National Center for Advancing Translational Sciences (NCATS).
TDP-43 yeast inh – rescues yeast growth from TDP-43 toxicity. TDP-43 expressing yeast growth rescue, BacTiter-Glo, 24 h. Potency, µM (series often up to 46.1 µM), inactives show top-dose growth rescue (activation), usual class: activators. 1.8% of 410,000 active; note: % of control where 0% means no effect; nearly all actives have a fitted effect of over 50% in size
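Readout is BacTiter-Glo luminescence of cell growth, so inhibitors register as activators. TDP-43-expressing yeast at OD600=0.02 in galactose medium, after raffinose pregrowth to mid-log, were incubated with compound for 24 hr at 30 deg C.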
Abeta yeast res – A-beta toxicity reversal in yeast; yeast expressing A-beta42, growth rescue, OD600, 48 h; response scale: 0% DMSO, 100% iron-clioquinol control; Potency, µM (series often up to 46.1 µM), usual class: activators; 0.063% of 410,000 active; AID 1347071; note: nearly all actives have a fitted effect of over 55% in size
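Growth rescue measured by 600 nm absorbance after 48 h yeast culture at 30 C with compound. Values normalized between DMSO and an equimolar ferric chloride plus clioquinol control.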
FUS suppressor – suppressors of FUS proteinopathy in yeast; Potency, µM (highest dose often 76.6 µM), usual class: activators; S. cerevisiae FUS-expressing, growth rescue, OD600, 24 h; AID 1347120; 0.24% of 390,000 active;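 note: plate controls were DMSO vehicle for no effect and reference control for full effect; nearly all actives have a fitted effect of over 55% in size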
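Compound concentration series was pinned onto galactose-induced FUS-expressing yeast seeded at OD 0.005. Plates sat 24hr at 30C; absorbance at 600 nm gave growth. DMSO served as background control.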
aSyn rescue – rescues yeast growth from alpha-synuclein toxicity; Yeast expressing alpha-synuclein, growth rescue, BacTiter-Glo, 24 h; Potency, µM (titrated, usually from 46.1 µM), without a hit: at the highest dose growth rescue (activation), usual class: activators; 0.14% of 370,000 active; note: % of control where 0% means no effect; nearly all actives have a fitted effect of over 65% in size
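Screening used galactose-induced yeast with toxic alpha-synuclein levels, exposed to compound for 24 hr at 30 deg C. Cell growth, read with BacTiter-Glo luminescence, gave the measured signal.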
Active calls of the source: *; i = inactive; ? = inconclusive; . = no result given; ! = not confirmed by another sample; [ ] = dose if it differs, or a comment. Sampled rows, rich in hits. Any-hit rate of the full collection: about 2.1%. Calls come from the whole dose curve; as a rule, active = well fitted curve in the direction sought with a large enough effect; inconclusive = small, poorly fitted or top-dose-only effect, or another doubt; inactive = no such curve, though single readings can be large; an effect the other way counts as inactive or inconclusive. Potency is the fitted concentration of half-maximal effect.

SMILES	TDP-43 yeast inh	Abeta yeast res	FUS suppressor	aSyn rescue
CCNC(=O)c1ccc(CSc2nc3ccccc3s2)cc1	14.1µM*	i	i	8.1%
COc1cccc(OC)c1-c1nn2c(-c3ccccc3Cl)nnc2s1	15.8µM*	i	?	-0.6%
COC(=O)/N=C(/Cc1ccc(OC)cc1)c1ccc(OC)cc1	22.4µM*	i	i	-2.9%
COC(=O)Cn1ccc2cc(S(=O)(=O)N3CCCCCC3)ccc21	15.8µM*!	i	i	11.5%
CC1=C(C(=O)OCc2ccc(C)cc2)C(c2ccccc2C(F)(F)F)CC(=O)N1 (configuration not stated)	-11.2%	i	i	.
CCOc1ccc(CNC(=O)Cn2ccc3cc(S(=O)(=O)N4CCCCCC4)ccc32)cc1	-4.1%	i	i	7.6%
Cc1ccc(S(=O)(=O)n2nc(C)c(S(=O)(=O)N3CCC(C)CC3)c2C)cc1	17.0%	i	i	.
CCC1=Nc2cc(C(=O)NCc3ccco3)ccc2Sc2ccccc21	?	i	i	10.0%
O=C(NC1CC2CCCC(C1)N2S(=O)(=O)c1ccccc1)c1ccco1 (configuration not stated)	0.0%	i	i	3.0%
CCOc1nc(Nc2ccc(Cl)cc2)nc(OCC)n1	11.2µM*	i	i	-1.7%
O=C(Nc1nc(-c2ccc3c(c2)OCO3)cs1)C1COc2ccccc2O1 (configuration not stated)	11.2µM*	i	i	-0.5%
CCOC(=O)CCCCCC(=O)Nc1ccc2c(c1)C(=O)N([C@@H](C)CO)C[C@H](C)[C@H](CN(C)C(=O)NC(C)C)OCCCC[C@H](C)O2	16.6%	i	?	0.7%
COc1ccc2[nH]c3c(c2c1)CCN1C(=O)C(CC(=O)NCC24CC5CC(CC(C5)C2)C4)C[C@H](C(=O)N(C(C)C)C(C)C)[C@@]31C (some centres not stated)	11.2µM*	i	?	-15.1%
CCOC(=O)C1CCN(C(=S)Nc2ccccc2)CC1	-11.4%	i	i	-1.7%
O=C(Nc1nc(-c2ccc3c(c2)OCCO3)cs1)C1CCCC1	11.2µM*	i	i	-20.1%
CCCCN(CCCC)C1=C(C(=O)c2ccccc2)N(C)S(=O)(=O)c2ccccc21	6.2%	i	i	15.8µM*
COc1ccc(C=NNC(=O)NN=Cc2ccc(OC)c(OC)c2)cc1OC	-14.1%	i	i	-3.4%
O=C(NCc1ccccc1)c1cc(C2CCCN(C(=O)CCc3ccccc3)C2)on1 (configuration not stated)	0.0%	i	i	-0.2%
C#CCOCCOCCOCCNc1nc(N2CCN(C(=O)CCCCCCCCCCNC(=O)[C@H](CCCCN)n3cc(C[C@@H](C)CC)nn3)CC2)nc(N2CCN(C(=O)CCCCCCCCCCNC(=O)[C@H](CCCN=C(N)N)n3cc(C[C@@H](C)CC)nn3)CC2)n1	-84.1%	i	10µM*	-62.1%
Cc1cc(C)cc(C(=O)NCC(=O)N2CCN(c3cccc(Cl)c3)CC2)c1	12.6µM*	i	i	2.4%
CCOc1ccc(CCNC(=O)Cn2ccc3cc(S(=O)(=O)N4CCCCC4)ccc32)cc1	12.1%	i	17.8µM*	.
Fc1ccc2[nH]c(-c3cccs3)cc2c1	20µM*	?	i	.
O=C(NNc1nc2c(F)cccc2s1)C1COc2ccccc2O1 (configuration not stated)	-12.5%[0.397 µM]	i	i	1.6%
O=C(NNc1nc2cc3c(cc2s1)OCO3)c1ccccc1	4.2%	i	i	0.2%
Cc1cc(N2CCCN(C)CC2)n2nc(C)nc2n1	.	.	i	.
SMILES	TDP-43 yeast inh	Abeta yeast res	FUS suppressor	aSyn rescue
CCN1/C(=C(\O)c2ccccc2)C(=O)c2ccccc2S1(=O)=O	?	i	i	3.98µM*
CN1/C(=C\C(=O)COC(=O)CN2C(=O)C3CC=CCC3C2=O)C(C)(C)c2ccccc21 (configuration not stated)	15.4%	i	i	-13.7%
CC(C)(C)C(=O)NC(=S)NNC(=O)c1ccc(Cl)cc1Cl	-56.3%	i	i	5.01µM*
Cc1oc2c(c1C(=O)O)C(=O)c1ccccc1C2=O	-44.9%	i	i	9.0%
CC(C)(C)Nc1nc(Cl)nc(Nc2ccccc2)n1	28.2µM*	i	i	0.5%
O=C(O)c1ccc(N/N=C2/CCSc3ccc(F)cc32)cc1	10µM*	i	i	2.9%
Cc1ccc(CNC(=O)CCn2cnc3ccccc3c2=O)cc1	-19.2%	i	i	.
CCCCNS(=O)(=O)c1ccc2nc(-c3cccnc3)cc(C(=O)NCCC)c2c1	13.7%	i	i	.
COc1ccc(CN(C)C(=O)CNC(=O)c2ccc3ccccc3c2)c(OC)c1	22.3%	i	i	0.0%
